Among the data in PubChem BioAssay (EPA / NIEHS) are outcome and AC50 values, retold here.

The nature of assay [1]: ATG_ERE_CIS: Attagene CIS-FACTORIAL HepG2 Assay for Estrogen Response Element (ERE) (AID 2282940). To be noted: HepG2 ERE cis-reporter, Attagene RNA transcript; actives raise or lower the signal. In outline:
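Cells used were human hepatoma HepG2, transfected with multiple reporter transcription units under cis-regulatory promoters. Reporter mRNA, read 24 h post-dosing via fluorescent RT-PCR products on capillary electrophoresis, was fitted bidirectionally relative to DMSO.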

The target of assay [2] is Bile acid receptor (Homo sapiens) (UniProt Q96RI1). Description: ATG_FXR_TRANS: Attagene TRANS-FACTORIAL HepG2 Assay for Farnesoid X Receptor (FXR) (AID 2282979; active means hit-call score of the fitted dose curve at least 0.9, where 1 is the maximum;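 further: hits raise reporter mRNA above DMSO so AC50 marks FXR activation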). To be noted: HepG2 Attagene TRANS FXR-GAL4 reporter transcription. In outline: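 Reporter transcripts from transfected HepG2 cells were measured 24 h after dosing, using RT-PCR with capillary electrophoresis of 6-FAM-labelled fragments. The read-out reflects activity of exogenous FXR-Gal4 chimera on GAL4-UAS units, with induction relative to DMSO.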

Assay [3] deals with Aryl hydrocarbon receptor (Homo sapiens) (UniProt P35869). Description: ATG_Ahr_CIS: Attagene CIS-FACTORIAL HepG2 Assay for human Aryl Hydrocarbon Receptor (Ahr) (AID 2282930). As to conditions: HepG2 AhR cis-factorial reporter transcription; actives raise or lower the signal. In short, it runs like this: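 Reporter mRNA levels, quantified by RT-PCR and fluorescent capillary electrophoresis, reflect endogenous AhR transcriptional activity in HepG2 cells carrying transfected cis-promoter reporter constructs. Readout at 24 h post-dose; gain or loss fitted against DMSO baseline.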

The nature of assay [4]: BSK_3C_TissueFactor: BioMAP Diversity Plus: 3C Assay for Tissue Factor Biomarker Activity (AID 2282997). To be noted: BioMAP 3C HUVEC, tissue factor biomarker readout; actives raise or lower the signal. In short, it runs like this: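 Tissue factor on primary human umbilical vein endothelium was read by ELISA 24 h after dosing, gain or loss relative to DMSO. Cytotoxicity ran alongside via SRB (0.1%, TCA-fixed, 560 nm).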

Assay [5] is described as follows: BSK_3C_uPAR: BioMAP Diversity Plus: 3C Assay for Urokinase-type plasminogen activator receptor (uPAR) Biomarker Activity (AID 2282998). To be noted: BioMAP 3C HUVEC, uPAR biomarker ELISA; actives raise or lower the signal. In short, it runs like this:
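Dose primary human umbilical vein endothelial cells, incubate 24 h, measure cell-surface uPAR by ELISA, then fit the signal in both directions against the DMSO negative control.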

Read-out in assay [6]: Interleukin-1 alpha (IL1a), IL1A (gene 3552)
Nature of the assay: BSK_BE3C_IL1a: BioMAP Diversity Plus: BE3C Assay for Interleukin-1 alpha (IL1a) Biomarker Activity (AID 2283016). To be noted: primary human bronchial epithelial cells; actives raise or lower the signal. In outline: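 IL-1a measured by ELISA after 24 h treatment of human primary bronchial epithelial cells, with gain or loss of signal fitted versus DMSO. Parallel cultures stained with SRB gauge overt cytotoxicity.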

Read-out in assay [7]: Monocyte Chemoattractant Protein-1 (MCP1), CCL2 (gene 6347)
Description: BSK_3C_MCP1: BioMAP Diversity Plus: 3C Assay for Monocyte Chemoattractant Protein-1 (MCP1) Biomarker Activity (AID 2283017). To be noted: primary human endothelial cells (HUVEC); actives raise or lower the signal. In short, it runs like this:
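MCP-1 was measured by ELISA 24 h after dosing in primary HUVEC 3C cultures and fitted in both directions relative to DMSO; cytotoxicity was checked by SRB total-protein staining in parallel wells.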

Read-out in assay [8]: Monocyte Chemoattractant Protein-1 (MCP1), CCL2 (gene 6347)
Nature of the assay: BSK_4H_MCP1: BioMAP Diversity Plus: 4H Assay for Monocyte Chemoattractant Protein-1 (MCP1) Biomarker Activity (AID 2283018). To be noted: primary human endothelial cells (HUVEC); actives raise or lower the signal. In short, it runs like this: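 ELISA of MCP-1 (CCL2) 24 h after chemical dosing of HUVEC in the BioMAP 4H system. Gain or loss versus DMSO fitted; parallel SRB staining (560 nm) tracked overt cytotoxicity.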

Read-out in assay [9]: Interleukin-8 (IL8), CXCL8 (gene 3576)
Description: BSK_3C_IL8: BioMAP Diversity Plus: 3C Assay for Interleukin-8 (IL8) Biomarker Activity (AID 2283020). To be noted: primary human endothelial cells (HUVEC); actives raise or lower the signal. In short, it runs like this:
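IL-8 was measured by ELISA in HUVEC cultures 24 h after chemical dosing, with gain or loss of signal fitted relative to DMSO. Parallel SRB total-protein staining tracked overt cytotoxicity.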

Read-out in assay [10]: Monokine induced gamma interferon (MIG), CXCL9 (gene 4283)
Nature of the assay: BSK_3C_MIG: BioMAP Diversity Plus: 3C Assay for Monokine induced gamma interferon (MIG) Biomarker Activity (AID 2283021).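 On AC50: MIG protein level measured by immunoassay in the treated endothelial cultures.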 To be noted: primary human endothelial cells (HUVEC); actives raise or lower the signal. In outline: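 ELISA measurement of MIG in human umbilical vein endothelial cells 24 h after treatment. Cytotoxicity tracked by SRB staining in parallel cultures; gain or loss of signal fitted relative to DMSO.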

The nature of assay [11]: BSK_3C_SRB: Viability Assessment in the BioMAP Diversity Plus: 3C Assay (AID 2283023).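 Further: fitted both ways against DMSO so a hit may be signal rise or drop.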 As to conditions: primary human endothelial cells (HUVEC). In outline: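 Cytotoxicity readout in parallel HUVEC 3C cultures: after 24 h compound exposure, cells fixed with 10% TCA, stained with 0.1% SRB and read at 560 nm. Gain or loss relative to DMSO fitted.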
Read-out in assay [12]: Pselectin, SELP (gene 6403)
Nature of the assay: BSK_4H_Pselectin: BioMAP Diversity Plus: 4H Assay for Pselectin Biomarker Activity (AID 2283026). As to conditions: primary human endothelial cells (HUVEC); actives raise or lower the signal. In outline: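 ELISA of surface P-selectin on HUVEC, 24 h after dosing, with parallel SRB staining (0.1% after 10% TCA fixation, 560 nm) for overt cytotoxicity. Activity fitted in both directions relative to DMSO.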

The nature of assay [13]: BSK_4H_SRB: Viability Assessment in the BioMAP Diversity Plus: 4H Assay (AID 2283027).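 Further: cells exposed to compound for 24 h before staining.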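 On AC50: curves fitted both ways versus DMSO so AC50 may be loss or gain.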 To be noted: primary human endothelial cells (HUVEC). In outline:
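Cytotoxicity read-out in primary human endothelial cells: after 24 h compound exposure, cells were TCA-fixed (10%), stained with 0.1% SRB and absorbance taken at 560 nm. Values fitted in both directions relative to DMSO.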

Read-out in assay [14]: Human Leukocyte Antigen - DR isotype (HLADR), HLA-DRA (gene 3122)
Description: BSK_BE3C_HLADR: BioMAP Diversity Plus: BE3C Assay for Human Leukocyte Antigen - DR isotype (HLADR) Biomarker Activity (AID 2283032). To be noted: primary human bronchial epithelial cells; actives raise or lower the signal. In short, it runs like this: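 Cell-surface HLA-DR ELISA readout at 24 h after dosing in the BE3C primary human lung bronchial epithelial system; gain or loss of signal against DMSO, with parallel sulforhodamine B staining of total protein for overt cytotoxicity.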

Read-out in assay [15]: Plasminogen activator inhibitor-1 (PAI1), SERPINE1 (gene 5054)
Description: BSK_BE3C_PAI1: BioMAP Diversity Plus: BE3C Assay for Plasminogen activator inhibitor-1 (PAI1) Biomarker Activity (AID 2283037). As to conditions: primary human bronchial epithelial cells; actives raise or lower the signal. In short, it runs like this:
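PAI-1 was measured by ELISA in human primary bronchial epithelial cultures 24 h after chemical dosing, with cytotoxicity checked by SRB total-protein staining in parallel cultures. Activity was fitted in both directions relative to DMSO.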

Read-out in assay [16]: urokinase plasminogen activator (uPA), PLAU (gene 5328)
Description: BSK_BE3C_uPA: BioMAP Diversity Plus: BE3C Assay for urokinase plasminogen activator (uPA) Biomarker Activity (AID 2283038).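 Further: uPA protein level quantified by ELISA in cell cultures; uPA read one day after compound addition.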 To be noted: primary human bronchial epithelial cells; actives raise or lower the signal. In short, it runs like this: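 ELISA for uPA on human primary bronchial epithelial cultures 24 h post-treatment, gain or loss against DMSO. Parallel SRB staining (0.1% after 10% TCA fixation, 560 nm) assessed overt cytotoxicity.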

Read-out in assay [17]: Tissue plasminogen activator (tPA), PLAT (gene 5327)
Description: BSK_BE3C_tPA: BioMAP Diversity Plus: BE3C Assay for Tissue plasminogen activator (tPA) Biomarker Activity (AID 2283041).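 On outcome: tPA level quantified by ELISA one day after compound addition.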 To be noted: primary human bronchial epithelial cells; actives raise or lower the signal. In outline: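 tPA measured by ELISA 24 h after dosing human primary bronchial epithelial cells (BE3C system). Changes in either direction were fitted against DMSO. Parallel cultures were stained with SRB to flag overt cytotoxicity.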

Read-out in assay [18]: Macrophage colony-stimulating factor (MCSF), CSF1 (gene 1435)
Nature of the assay: BSK_CASM3C_MCSF: BioMAP Diversity Plus: CASM3C Assay for Macrophage colony-stimulating factor (MCSF) Biomarker Activity (AID 2283044).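 Further: M-CSF protein amount quantified by ELISA after 24 h exposure.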 To be noted: primary human coronary artery smooth muscle cells; actives raise or lower the signal.

Read-out in assay [19]: Interleukin-1 alpha (IL1a), IL1A (gene 3552)
Description: BSK_LPS_IL1a: BioMAP Diversity Plus: LPS Assay for Interleukin-1 alpha (IL1a) Biomarker Activity (AID 2283080). As to conditions: primary human HUVEC with PBMC; actives raise or lower the signal. In short, it runs like this: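 Readout is IL-1a level by ELISA, 24 h post-dose, fitted as gain or loss relative to DMSO. System: LPS-activated human primary co-culture of vascular endothelium and peripheral blood mononuclear cells, with parallel SRB total-protein cytotoxicity.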

Assay [20] in a line: BSK_LPS_PGE2: BioMAP Diversity Plus: LPS Assay for Prostaglandin E2 (PGE2) Biomarker Activity (AID 2283082). To be noted: primary human HUVEC with PBMC; actives raise or lower the signal. In outline: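 PGE2 release measured by ELISA in an LPS-activated co-culture of human umbilical vein endothelial cells and peripheral blood mononuclear cells, read at 24 h post-dosing. DMSO served as baseline for bidirectional curve fitting.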

Where “and” joins values, the source holds several entries; their conditions need not be identical. Equal entries are not always repeated. Records with an inconclusive call do not appear. Some compounds were tested as several samples or in several runs, with calls that do not always agree. Calls of active or inactive are those of the source. How the source made its calls, unless noted: active means hit-call score of the fitted dose curve at least 0.9, where 1 is the maximum; inactive means score below 0.9.

Bile acid receptor (Homo sapiens), sequence (Q96RI1 whole entry, looked up, the tested form may be a part): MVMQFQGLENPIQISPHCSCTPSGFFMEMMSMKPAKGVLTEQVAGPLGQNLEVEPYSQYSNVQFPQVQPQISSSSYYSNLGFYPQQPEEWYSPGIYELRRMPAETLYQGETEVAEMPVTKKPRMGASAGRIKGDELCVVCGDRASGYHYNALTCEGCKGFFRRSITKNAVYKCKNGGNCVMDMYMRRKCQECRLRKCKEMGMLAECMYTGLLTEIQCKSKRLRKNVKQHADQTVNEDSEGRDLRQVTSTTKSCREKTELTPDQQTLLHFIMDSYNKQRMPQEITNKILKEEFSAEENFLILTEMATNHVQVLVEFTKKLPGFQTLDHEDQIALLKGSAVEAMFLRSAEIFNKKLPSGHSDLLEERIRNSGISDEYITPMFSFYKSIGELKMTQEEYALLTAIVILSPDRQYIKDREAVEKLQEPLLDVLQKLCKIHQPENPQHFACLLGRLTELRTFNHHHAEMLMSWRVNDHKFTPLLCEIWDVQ
Aryl hydrocarbon receptor (Homo sapiens), sequence (P35869 whole entry, looked up): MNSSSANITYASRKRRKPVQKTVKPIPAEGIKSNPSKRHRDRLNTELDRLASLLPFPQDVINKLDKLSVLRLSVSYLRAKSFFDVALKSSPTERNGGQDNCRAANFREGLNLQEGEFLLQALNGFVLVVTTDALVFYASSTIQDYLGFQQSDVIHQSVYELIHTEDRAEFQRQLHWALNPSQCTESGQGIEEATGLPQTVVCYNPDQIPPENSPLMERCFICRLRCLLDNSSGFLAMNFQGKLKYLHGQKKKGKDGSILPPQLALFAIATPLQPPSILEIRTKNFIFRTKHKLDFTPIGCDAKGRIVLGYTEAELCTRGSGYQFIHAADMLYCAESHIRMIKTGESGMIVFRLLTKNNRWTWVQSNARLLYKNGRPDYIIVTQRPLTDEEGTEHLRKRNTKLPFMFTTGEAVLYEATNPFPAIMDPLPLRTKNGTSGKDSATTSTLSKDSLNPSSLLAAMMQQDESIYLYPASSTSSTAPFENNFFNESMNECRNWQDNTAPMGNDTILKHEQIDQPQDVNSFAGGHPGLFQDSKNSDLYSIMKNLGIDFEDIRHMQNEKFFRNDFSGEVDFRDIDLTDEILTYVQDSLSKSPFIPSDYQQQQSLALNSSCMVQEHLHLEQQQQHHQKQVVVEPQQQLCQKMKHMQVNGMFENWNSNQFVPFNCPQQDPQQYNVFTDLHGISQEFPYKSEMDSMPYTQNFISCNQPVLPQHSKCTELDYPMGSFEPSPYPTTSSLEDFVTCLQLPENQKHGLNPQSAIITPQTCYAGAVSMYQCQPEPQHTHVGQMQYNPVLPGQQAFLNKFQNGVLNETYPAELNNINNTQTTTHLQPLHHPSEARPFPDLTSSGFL

On to `CN(N=O)c1ccccc1`, for which the call in [1] and in assay [2] was inactive.
For `C[N+](C)(C)CC(=O)[O-]`, the compound was called inactive in [1].
For `COc1ccc(CO)cc1`, the compound was classed as inactive in [3], in assay [2], in assay [4], in assay [5], in assay [6] and in assay [7]. For the same compound, the result in assay [8], in assay [9], in assay [10], in [11], in assay [12] and in [13] was inactive. Besides, the result in [14], in [15], in [16], in [17], in assay [18] and in [19] was inactive. In [20], the result was inactive. In assay [15], the concentration at half-maximal activity (AC50) was 308 nM (active).
As for `O=[N+]([O-])c1cc([N+](=O)[O-])c2ccccc2c1`, in [3], the AC50 is 8.37 µM (active).
Consider `CCN(CC)C(=S)S`, for which the outcome in assay [3] and in assay [1] was inactive.
Consider `CC(C)COP(=O)(OCC(C)C)OCC(C)C`, for which the outcome in [2], in assay [4], in assay [5], in [6], in assay [7] and in assay [8] was inactive. For the same compound, the result in assay [9], in assay [10], in [11], in assay [12], in assay [13] and in assay [14] was inactive. Further, the outcome in assay [15], in [16], in assay [17], in [18], in assay [19] and in assay [20] was inactive.
With `CC1OC(C)OC(C)O1` (stereo not given), the compound was called inactive in [3] and in assay [2].
In the case of `O=c1[nH]c(Cl)c(Cl)cc1Cl`, the compound was classed as inactive in [2], in assay [4], in assay [5], in assay [6], in [7] and in assay [8]. Also, the outcome in assay [9], in [10], in assay [11], in assay [12], in assay [13] and in assay [14] was inactive. The outcome in assay [15], in assay [16], in assay [17], in assay [18], in assay [19] and in [20] was inactive.
For `N#CC(c1ccccc1)c1ccccc1`, in assay [2], the compound was called inactive.
`CC1(C)CC(=O)CC(C)(C)N1[O]`: the compound was called inactive in assay [3] and in [2].
`C[N+](=O)[O-]`: the call in assay [3] and in [1] was inactive.
On to `Nc1ccccc1C(=O)Oc1ccc2ccccc2c1`, for which the AC50 in [1] is 18.1 µM (active).
`CC(=O)/C=C/c1ccccc1`: the outcome in assay [4], in assay [5], in [6], in [7], in [8] and in assay [9] was inactive. Moreover, the result in assay [10], in assay [11], in assay [12], in [13], in assay [15] and in assay [16] was inactive. Also, the result in assay [17], in [18] and in assay [20] was inactive. The AC50 is 3.97 µM (active) in [14] and 20 µM (active) in [19].
As to `O=C1C=CC(=O)C=C1`, the AC50 in [3] was 2.15 µM (active); in assay [4], 33.2 µM (active); in assay [5] it was 12.8 µM (active); in assay [6] it was 33 µM (active); in assay [7] it was 20 µM (active); in assay [8], 33.4 µM (active). In addition, the AC50 in assay [9] was 32.9 µM (active); in assay [10], 35.6 µM (active); in [11], 28 µM (active); in [12], 14.1 µM (active); in [13], 28.7 µM (active); in [14] it was 27 µM (active). Besides, the AC50 in assay [15] was 1.68 µM (active) and 14.6 µM (active); in assay [17], 34.9 µM (active); in assay [18] it was 12.1 µM (active); in assay [19] it was 30.6 µM (active); in [20], 31.7 µM (active). Further, the result in [4], in [5], in assay [6], in [7], in assay [8] and in [9] was inactive. Further, the outcome in assay [10], in assay [11], in assay [12], in assay [13], in assay [14] and in assay [16] was inactive. For the same compound, the outcome in assay [17], in [18], in [19] and in assay [20] was inactive.
